Activity calls are given as the source filed them.

This is an account of results in PubChem BioAssay.

The subject of experiment [1] is Plasmodium falciparum Sir2 (PF13_0152, Sir2A). The experiment can be described thus: Plasmodium falciparum Sir2A binding compounds – biochemical, small-molecule microarray, 635 nm fluorescence, primary screen (AID 1098).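 Further: score merges spot fluorescence intensity with its signal-to-noise ratio.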 The settings on record: fluorescence 635 nm, higher = more signal.
A short description of experiment [2]: probe aDKK1 binding to arrayed compounds – biochemical, biotinylated probe, 635/667 nm fluorescence, primary screen (AID 1099).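 Further: score merges 667nm spot fluorescence with signal to noise across triplicate slides.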 The following applies: small-molecule microarray, higher = more signal.
Experiment [3] can be described thus: probe aCHRDL2 binding to arrayed compounds – biochemical, biotinylated probe, 635/667 nm fluorescence, primary screen (AID 1100). The settings on record: small-molecule microarray, higher = more signal.
A short description of experiment [4]: change in splice reporter luminescence, either direction, cell-based, HEK293, spliceosome inhibition project, primary screen (AID 1101).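 Further: HEK293 cells carrying a splicing-competent luciferase reporter gene; test concentration not given here.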 The settings on record: HEK293 splicing luciferase reporter, 24 h, higher = more signal, called active from +8 up or from −8 down.
Experiment [5] addresses Fibroblast growth factor 10 (Homo sapiens) (UniProt O15520). The experiment can be described thus: compounds binding fibroblast growth factor 10 – biochemical, small-molecule microarray, 635 nm fluorescence, primary screen (AID 1102). The settings on record: FGF10 binding, fluorescence 635 nm, higher = more signal.
In experiment [6] the test system is glycogen synthase kinase-3 (GSK3A per assay name; protocol says GSK3B). The experiment can be described thus: compounds binding glycogen synthase kinase-3 – biochemical, small-molecule microarray, 635 nm fluorescence, GSK3A, primary screen (AID 1103). Further: the record names both GSK3A and GSK3B. The settings on record: fluorescence 635 nm, higher = more signal.
In experiment [7] the target is Epidermal growth factor receptor (Homo sapiens) (UniProt P00533). Description: compounds binding epidermal growth factor receptor – biochemical, small-molecule microarray, 635 nm fluorescence, primary screen (AID 1104).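 Further: score merges 667 nm emission intensity with spot signal to noise over triplicate slides.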 The following applies: EGFR binding, higher = more signal.
Experiment [8] deals with Follistatin-related protein 3 (Homo sapiens) (UniProt O95633). The experiment can be described thus: compounds binding follistatin-related protein 3 – biochemical, small-molecule microarray, 635 nm fluorescence, primary screen (AID 1105).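 Further: score merges emission near 667 nm and signal to noise per printed spot across three slides.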 The following applies: FSTL3 binding, higher = more signal.
Experiment [9] concerns the target Dickkopf-related protein 1 (Homo sapiens) (UniProt O94907). The experiment can be described thus: small molecules binding DKK1 protein – biochemical, small-molecule microarray, 635 nm fluorescence scan, primary screen (AID 1106).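 Further: score merges emission near 667 nm with signal to noise over three replicate slides.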 The settings on record: higher = more signal.
For experiment [10], the system named is Inhibin beta A chain (activin A). The experiment can be described thus: small molecules binding activin A – biochemical, small-molecule microarray, 635 nm fluorescence scan, primary screen (AID 1107).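 Further: mouse activin A protein probed at 4.33 µg/mL on printed slides; score merges bound-protein fluorescence near 667 nm with spot signal-to-noise.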 The following applies: INHBA, higher = more signal.
In experiment [11] the test system is Human papillomavirus type 1a protein E7 (residues 44-93). The experiment can be described thus: small molecules binding HPV E7 44-93 – biochemical, small-molecule microarray, residues 44-93, 635 nm fluorescence, primary screen (AID 1108).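 Further: E7 fragment applied at 1 µg/mL in TBST for 1 h at 4 C; score combines spot fluorescence with its signal to noise ratio.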 The following applies: fluorescence 635 nm, higher = more signal.
A short description of experiment [12]: hepatitis C replication reporter changes, two-sided – Huh7 cells, luciferase reporter, HCV replication inhibitor project, primary screen (AID 1109).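 Further: huh7 hepatoma cells harbouring a luciferase neomycin HCV replicon reporter; luciferase luminescence as measure of HCV replicon replication; test concentration not given here.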 The following applies: Huh7 HCV replicon luciferase reporter, 48 h; higher = more signal. (In a reporter assay the amount or activity of a reporter protein is the signal.)
Experiment [13] addresses Left-right determination factor 2 (Homo sapiens) (UniProt O00292). Description: small molecules binding LEFTY2 protein – biochemical, small-molecule microarray, 635 nm fluorescence scan, primary screen (AID 1110). The settings on record: higher = more signal.
In experiment [14] the target is Calmodulin-1 (Homo sapiens) (UniProt P0DP23). Description: small molecules binding calmodulin-1 with EGTA – biochemical, small-molecule microarray, Cy5-labelled CALM1, profiling panel (AID 1111).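 Further: labelled calmodulin applied in Tris saline Tween buffer holding calcium plus EGTA and DTT.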 The following applies: Cy5-CALM1 binding fluorescence, higher = more signal.
Experiment [15] has the same target. Description: small molecules binding Ca-loaded calmodulin-1 – biochemical, small-molecule microarray, Cy5-labelled CALM1, plus calcium, artefact control for SMM control-protein annotation, profiling panel (AID 1112).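 Further: score merges spot fluorescence with signal to noise from triplicate slides.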 The following applies: Cy5-CALM1 binding fluorescence, higher = more signal.
Experiment [16] is described as follows: probe aWnt5a binding to arrayed compounds – biochemical, biotinylated probe, 635/667 nm fluorescence, primary screen (AID 1113).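 Further: score merges 667 nm fluorescence intensity with signal-to-noise per printed feature.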 The following applies: small-molecule microarray, higher = more signal.
Experiment [17] in a line: probe aShh binding to arrayed compounds – biochemical, biotinylated probe, 635/667 nm fluorescence, primary screen (AID 1114).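 Further: probe is biotin-labelled aShh protein from a stem cell growth factor screen; measures binding of labelled protein to compounds printed on the slide; score merges feature fluorescence at 667 nm with signal-to-noise.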 The following applies: small-molecule microarray, higher = more signal.
A short description of experiment [18]: probe aNog binding to arrayed compounds – biochemical, biotinylated probe, 635/667 nm fluorescence, primary screen (AID 1115).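 Further: probe is biotinylated aNog protein used at 0.15 µg/mL for 1 h at 4 C; z-score combines 667 nm fluorescence of each spot with its signal to noise.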 The settings on record: small-molecule microarray, higher = more signal.
In experiment [19] the target is Torsin-1A-interacting protein 1 (Homo sapiens) (UniProt Q5JTV8). Description: compound microarray binding of lysate hLAP1 – cell lysate, small-molecule microarray, COS7 lysate, 635/667 nm fluorescence, primary screen (AID 1116). The settings on record: 635 nm fluorescence, higher = more signal.
Experiment [20] addresses Alpha-bungarotoxin (Bungarus multicinctus) (UniProt P60615). Description: compounds binding labelled alpha-BTX control protein – biochemical, small-molecule microarray, Alexa647 label, 635/667 nm fluorescence, artefact control for SMM control protein annotation, profiling panel (AID 1117). The following applies: alpha-BTX-A647 binding fluorescence, higher = more signal.

Chain of Left-right determination factor 2 (Homo sapiens) (O00292 whole entry, looked up): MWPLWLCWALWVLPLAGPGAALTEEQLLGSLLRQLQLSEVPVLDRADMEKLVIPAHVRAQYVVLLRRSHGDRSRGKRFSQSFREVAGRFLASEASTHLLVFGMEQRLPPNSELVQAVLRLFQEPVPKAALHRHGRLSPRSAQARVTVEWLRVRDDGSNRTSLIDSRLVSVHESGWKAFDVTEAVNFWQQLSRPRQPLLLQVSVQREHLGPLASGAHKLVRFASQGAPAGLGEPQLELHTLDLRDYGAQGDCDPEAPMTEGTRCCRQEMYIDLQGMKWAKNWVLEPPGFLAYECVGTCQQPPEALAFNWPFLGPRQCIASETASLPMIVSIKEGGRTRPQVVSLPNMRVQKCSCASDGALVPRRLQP
Chain of Torsin-1A-interacting protein 1 (Homo sapiens) (Q5JTV8 whole entry, looked up): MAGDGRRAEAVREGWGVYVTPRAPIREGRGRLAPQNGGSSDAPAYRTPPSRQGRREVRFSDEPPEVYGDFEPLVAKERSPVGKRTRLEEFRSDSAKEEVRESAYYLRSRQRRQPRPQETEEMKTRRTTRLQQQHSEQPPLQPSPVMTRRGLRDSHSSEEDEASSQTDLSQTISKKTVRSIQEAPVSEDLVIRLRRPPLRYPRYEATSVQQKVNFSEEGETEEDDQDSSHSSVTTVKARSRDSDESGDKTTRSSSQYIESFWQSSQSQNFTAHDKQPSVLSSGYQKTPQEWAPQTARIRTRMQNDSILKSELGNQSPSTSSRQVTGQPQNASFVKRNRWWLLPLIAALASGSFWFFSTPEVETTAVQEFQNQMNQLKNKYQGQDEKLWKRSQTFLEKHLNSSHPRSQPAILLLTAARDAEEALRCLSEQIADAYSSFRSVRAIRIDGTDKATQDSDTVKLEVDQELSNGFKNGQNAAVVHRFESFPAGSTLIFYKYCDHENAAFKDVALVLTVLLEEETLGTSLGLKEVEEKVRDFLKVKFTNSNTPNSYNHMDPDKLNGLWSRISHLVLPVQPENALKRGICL
Chain of Epidermal growth factor receptor (Homo sapiens) (P00533 whole entry, looked up): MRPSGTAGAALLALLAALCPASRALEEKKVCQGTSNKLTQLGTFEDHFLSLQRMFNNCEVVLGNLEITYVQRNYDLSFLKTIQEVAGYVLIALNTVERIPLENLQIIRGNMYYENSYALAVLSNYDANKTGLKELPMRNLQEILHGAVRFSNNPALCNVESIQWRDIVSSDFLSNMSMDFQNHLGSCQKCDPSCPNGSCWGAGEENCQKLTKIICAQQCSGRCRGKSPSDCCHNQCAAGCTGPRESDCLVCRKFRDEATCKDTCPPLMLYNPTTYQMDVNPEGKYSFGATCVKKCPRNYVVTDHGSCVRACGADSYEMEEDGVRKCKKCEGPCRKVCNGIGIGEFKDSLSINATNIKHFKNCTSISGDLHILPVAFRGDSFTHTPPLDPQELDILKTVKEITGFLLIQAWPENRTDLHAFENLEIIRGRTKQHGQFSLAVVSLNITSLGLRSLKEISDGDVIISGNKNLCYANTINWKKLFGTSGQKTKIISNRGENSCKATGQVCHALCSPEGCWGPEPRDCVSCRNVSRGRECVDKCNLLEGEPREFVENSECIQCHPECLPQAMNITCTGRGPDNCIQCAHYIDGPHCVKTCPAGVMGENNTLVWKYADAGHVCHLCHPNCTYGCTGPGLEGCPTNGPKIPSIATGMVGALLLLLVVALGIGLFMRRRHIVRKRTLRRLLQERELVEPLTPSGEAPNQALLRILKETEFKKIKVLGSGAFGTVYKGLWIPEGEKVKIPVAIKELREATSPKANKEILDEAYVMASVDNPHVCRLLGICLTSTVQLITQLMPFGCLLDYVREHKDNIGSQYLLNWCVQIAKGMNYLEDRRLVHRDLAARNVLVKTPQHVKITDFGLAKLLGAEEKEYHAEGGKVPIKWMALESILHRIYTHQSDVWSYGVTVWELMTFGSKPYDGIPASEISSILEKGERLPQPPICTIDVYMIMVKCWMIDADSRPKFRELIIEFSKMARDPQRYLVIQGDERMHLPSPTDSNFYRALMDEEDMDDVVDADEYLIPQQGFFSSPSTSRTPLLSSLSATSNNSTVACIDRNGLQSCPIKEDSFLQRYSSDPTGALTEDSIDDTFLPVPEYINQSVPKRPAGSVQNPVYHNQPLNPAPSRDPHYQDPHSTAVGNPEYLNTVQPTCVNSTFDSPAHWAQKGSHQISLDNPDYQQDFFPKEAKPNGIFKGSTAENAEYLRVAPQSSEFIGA
Chain of Dickkopf-related protein 1 (Homo sapiens) (O94907 whole entry, looked up): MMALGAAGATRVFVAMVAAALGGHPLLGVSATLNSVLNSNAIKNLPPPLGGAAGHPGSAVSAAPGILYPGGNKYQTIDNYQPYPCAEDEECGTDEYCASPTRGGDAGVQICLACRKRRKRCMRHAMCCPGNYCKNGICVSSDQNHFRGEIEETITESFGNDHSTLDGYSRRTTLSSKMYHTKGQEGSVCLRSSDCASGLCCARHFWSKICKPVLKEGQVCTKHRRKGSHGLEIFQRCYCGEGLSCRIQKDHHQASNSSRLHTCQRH
Chain of Fibroblast growth factor 10 (Homo sapiens) (O15520 whole entry, looked up): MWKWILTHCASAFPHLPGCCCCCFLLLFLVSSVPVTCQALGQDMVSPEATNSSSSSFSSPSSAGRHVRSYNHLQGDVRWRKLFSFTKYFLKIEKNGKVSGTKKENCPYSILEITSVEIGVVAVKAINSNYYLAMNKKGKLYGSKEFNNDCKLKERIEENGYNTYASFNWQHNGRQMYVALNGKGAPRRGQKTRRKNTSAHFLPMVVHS
Chain of Alpha-bungarotoxin (Bungarus multicinctus) (P60615 whole entry, looked up): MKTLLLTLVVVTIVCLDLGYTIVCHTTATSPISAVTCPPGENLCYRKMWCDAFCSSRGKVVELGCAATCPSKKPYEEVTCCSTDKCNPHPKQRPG
Chain of Follistatin-related protein 3 (Homo sapiens) (O95633 whole entry, looked up): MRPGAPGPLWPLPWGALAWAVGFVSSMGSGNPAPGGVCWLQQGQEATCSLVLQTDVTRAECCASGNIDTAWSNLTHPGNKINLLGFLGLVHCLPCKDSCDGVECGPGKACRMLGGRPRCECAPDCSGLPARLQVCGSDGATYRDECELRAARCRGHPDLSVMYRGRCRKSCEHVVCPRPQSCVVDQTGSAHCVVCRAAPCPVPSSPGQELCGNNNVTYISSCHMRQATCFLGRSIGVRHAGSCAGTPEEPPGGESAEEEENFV

On to `COc1ccc(C(=O)Nc2cccc(CN3C(=O)[C@@]4(O[C@@H](CC(=O)N(CCO)Cc5ccccc5)[C@H]([Si](C)(C)c5ccc(OC)cc5)[C@H]4C)c4ccccc43)c2)cc1`, for which the composite z-score in experiment [1] is 1.4; in experiment [2], -0.566; in [3], -0.0709; in [5], -0.0511; in experiment [6], 0.196; in [7], 0.0627. In addition, the composite z-score in experiment [8] came out at 0.823; in [9] it was 0.26; in [10] it was 0.636; in [11], 1.18; in experiment [13], 0.344; in experiment [14], 0.822. The composite z-score in experiment [15] is -0.0254; in experiment [16], -0.187; in experiment [17], -0.206; in [18], -0.38; in experiment [19], 1.12; in experiment [20], 0.681. Besides, the figures for the z-score in experiment [4] and in [12] were -2.23 (inactive) and -3.89, respectively.
Turning to `COCCCNC(=O)[C@@]1(Sc2ccc(C)cc2)CC(=O)N(Cc2ccccc2Cl)[C@@H]1c1ccc(CO)cc1I`, the composite z-score in [1] is 0.515; in experiment [2], 0.0057; in [3] it was 0.791; in experiment [5] it was -0.668; in experiment [6] it was -1.05; in experiment [7] it was -1.29. The composite z-score in experiment [8] was -0.491; in experiment [9], -1.12; in [10] it was 0.45; in experiment [11], -0.747; in experiment [13], -1.6; in experiment [14], -0.434. The composite z-score in [15] was 0.717; in experiment [16], -0.28; in experiment [17], 0.0115; in experiment [18], -0.323; in experiment [19], -1.36; in [20], -0.659. Also, the z-score in experiment [4] was -0.529 (inactive); in experiment [12], -1.94.
With `NC(=O)[C@H]1[C@@H]2C(=O)O[C@@H](c3ccccc3)[C@@H](c3ccccc3)N2[C@@H](c2ccc(O)cc2)[C@]12C(=O)Nc1ccccc12`, the composite z-score is 0.845 in experiment [1]; -0.352 in experiment [2]; 0.561 in [3]; -1.07 in [5]; -1.69 in experiment [6]; -1.15 in experiment [7]. The composite z-score in experiment [8] was -1.51; in experiment [9], -1.34; in [10] it was -1.11; in experiment [11], -0.0092; in [13], -0.194; in experiment [14] it was -0.408. The composite z-score in experiment [15] was 0.517; in experiment [16], -0.0124; in experiment [17] it was -0.214; in [18] it was -0.0753; in [19] it was -0.428; in experiment [20] it was -1.15. Further, the z-score in experiment [4] was -0.0764 (inactive); in experiment [12], -0.449.
For the compound `C=CCC(OC(C)=O)[C@@H]1[C@@H](N(Cc2cccc3ccccc23)C(=O)c2cccc3ccccc23)c2cc(OCCCO)ccc2N1C(=O)c1ccc2ccccc2c1` (stereo not given in full), the composite z-score in [1] was -0.131; in experiment [2] it was 0.0281; in experiment [3], 0.0611; in experiment [5] it was 0.523; in [6] it was -0.0993; in experiment [7] it was 0.187. Besides, the composite z-score in experiment [8] is 0.423; in experiment [9] it was 0.226; in experiment [10], 1.41; in experiment [11], 0.475; in experiment [13], 0.156; in experiment [14], -0.0677. In addition, the composite z-score in experiment [15] was 0.476; in experiment [16] it was -0.0748; in [17], 0.0494; in experiment [18], 0.185; in experiment [19] it was 0.184; in [20], 0.0426. Besides, the results for the z-score in [4] and in experiment [12] were -0.888 (inactive) and -0.351, respectively.
Take `CO[C@H]1O[C@H](CO)[C@@H](OC(=O)CCc2ccccc2)[C@H](OC(=O)c2cc3ccccc3[nH]2)[C@H]1OC(=O)c1cc2ccccc2[nH]1`: the composite z-score in experiment [1] was 0.757; in experiment [2] it was -0.118; in experiment [3], -0.0052; in experiment [5] it was 1.27; in [6], 0.828; in [7], 0.543. Moreover, the composite z-score is 0.847 in experiment [8]; 0.777 in experiment [9]; -0.108 in experiment [10]; 1.34 in [11]; 0.817 in experiment [13]; 1.65 in experiment [14]. Besides, the composite z-score in experiment [15] was 0.193; in experiment [16], 0.055; in experiment [17], -0.138; in [18], 0.248; in [19], 1.21; in [20], 0.889. The results for the z-score in experiment [4] and in experiment [12] were -0.766 (inactive) and -3.2, respectively.
Consider `CN(C)CCCCCCNC(=O)[C@@H]1C[C@@H]2C(=O)N[C@@H](CCCCN)C(=O)N2[C@@H]1c1ccc(O)cc1`, for which the composite z-score was 2.07 in experiment [1]; 3 in [2]; 1.81 in [3]; 1.58 in [5]; 1.46 in experiment [6]; 1.68 in experiment [7]. The composite z-score is 1.64 in [8]; 2.29 in [9]; 1.56 in experiment [10]; 1.53 in experiment [11]; 1.62 in experiment [13]; 2.11 in [14]. For the same compound, the composite z-score in experiment [15] worked out at 0.347; in experiment [16], 1.28; in experiment [17], 2.47; in experiment [18], 1.96; in experiment [19] it was 4.63; in [20] it was 3.03. The values for the z-score in experiment [4] and in experiment [12] were -2.28 (inactive) and 0.805, respectively.
